# Compound activity: PubChem BioAssay, National Center for Advancing Translational Sciences (NCATS)
# Pf growth 96h = Primary qHTS for delayed death inhibitors of the malarial parasite plastid, 96 hour incubation; P. falciparum luciferase reporter growth, 96 h; Potency, µM (series often up to 28.7 µM), inactives show top-dose activity change, negative = inhibition, usual class: inhibitors; 320,000 tested, 6.9% active; AID 504834, 2011; note: potency is the fitted concentration of half-maximal effect; % is set by controls: 0 for no effect and ±100 for the full control effect
#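 Infected RBCs, 2% Hct / 0.05% parasitemia final; luciferase-reporter P. falciparum; cpd 96 h, 37 C, 5% CO2; luciferase detection reagent; luminescence.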
# Pf growth 48h = Primary qHTS for delayed death inhibitors of the malarial parasite plastid, 48 hour incubation; P. falciparum luciferase growth in erythrocytes, 48 h; Potency, µM (doses to about 28.7 µM), inactives show top-dose activity change, negative = inhibition, usual class: inhibitors; 310,000 tested, 5.9% active; AID 504832, 2011; note: potency is the fitted concentration of half-maximal effect; % is set by controls: 0 for no effect and ±100 for the full control effect
#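 Read-out is firefly luciferase luminescence from an integrated reporter in P. falciparum, so falling signal marks reduced parasite growth. Infected erythrocytes were at 2% hematocrit and 0.1% parasitemia (final) in Albumax-supplemented RPMI 1640.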
# Shiga inhibitor = A qHTS for Small Molecule Inhibitors of Shiga Toxin; Vero cells, Shiga toxin protein synthesis inhibition reporter; inhibition, % at 38.7 µM; 290,000 tested, 9.2% active; AID 2315, 2010; in the data active = inhibition mostly above about 28%, no sharp cut-off; inactive = mostly below about 43%; note: 0% is about no effect
# HCV inhibitor = qHTS Assay for Inhibitors of Hepatitis C Virus (HCV); Huh7.5.1 HCVcc-Cre infection, luciferase reporter, 44 h; Potency, µM (highest dose often 41.8 µM), for the others: at the highest dose activity change, negative = inhibition, most hits filed as inhibitors; 340,000 tested, 3.4% active; note: potency is the fitted concentration of half-maximal effect; % is set by controls: 0 for no effect and ±100 for the full control effect
#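 Infectious HCV cell culture screen: compound-treated cells (1,000/well, pre-plated 4 h) are infected with HCVcc-Cre at roughly 0.5 moi and grown 44 h. Infection is quantified by luciferase signal after 15 min substrate incubation at room temperature.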
# AMA1-RON2 inh = qHTS for Inhibitors of AMA1-RON; Towards Development of Antimalarial Drug Lead: Primary Screen. 360,000 tested, 0.2% active. Plasmodium falciparum AMA1 (3D7) - RON2 peptide interaction. AlphaScreen AMA1-biotinylated RON2 peptide binding. Potency, µM (series often up to 58.2 µM), for the others: top-dose activity change, negative = inhibition, most hits filed as inhibitors. AID 720542, 2013;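 note: potency is the fitted concentration of half-maximal effect; 0% = vehicle wells and -100% = peptide control; nearly all actives have a fitted effect of over 45% in size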
#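 AMA1 (3D7) with his tag at 25 nM final met compounds first, then biotinylated RON2 peptide at 25 nM; detection used donor plus acceptor beads, 10 µg/mL apiece, read by AlphaScreen after 30 min at room temperature.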
# CHX counter = Cycloheximide Counterscreen for Small Molecule Inhibitors of Shiga Toxin; AID 2314, 2010; 300,000 tested, 12% active; cell reporter, cycloheximide protein synthesis inhibition counterscreen; max response, %; in the data active = max response mostly above about 13%, no sharp cut-off; inactive = mostly below about 14%; note: read at 38.3 µM for the half of the compounds with a filed dose; 0% is about no effect
# * = called active by the depositor; ? = inconclusive; nt = no result shown; [ ] = remark or other dose. Shown are actives, neighbours in structure and some others; about 21% of the full set was active somewhere. Unless noted, calls come from the whole dose curve; as a rule, active = well fitted curve in the direction sought with a large enough effect; inconclusive = small, poorly fitted or top-dose-only effect, or another doubt; inactive = no such curve, though single readings can be large; an effect the other way counts as inactive or inconclusive.
SMILES,Pf growth 96h,Pf growth 48h,Shiga inhibitor,HCV inhibitor,AMA1-RON2 inh,CHX counter
CC(=O)N1c2ccc(S(=O)(=O)N3CCC(C(=O)N4CCN(c5ccc(Cl)cc5)CC4)CC3)cc2CC1C (centres undefined),?,?,-3.8,10µM*,-12.8%,-4.3
CN(C)N1C(N)=C(C#N)C(c2ccc(Cl)cc2)C2=C1CCCC2=O (centres undefined),0.738µM*,-6.3%,-4.7,-14.4%,0.9%,20.2
O=C(COC(=O)Cc1ccc(Cl)c(Cl)c1)NCCc1ccccc1,nt,nt,nt,nt,5.0%,nt
Cc1ccc(C(=O)Cc2cc3ccccc3oc2=O)c(C)c1,?,91.0%,66.6*,-14.2%,-0.9%,57.5*
CCc1noc(C)c1C(=O)Nc1cc(S(=O)(=O)N2CCOCC2)ccc1OC(C)C,?,?,nt,?,-4.0%,nt
O=C(NCCc1ccccc1)c1c(F)cccc1F,356.3%,169.0%,99.1*,-8.1%,-12.6%,39.1*
Oc1ccc(C[C@H]2CNC(=S)N2CC2CCCN2C[C@H](Cc2ccccc2)N2C[C@H](Cc3ccc(O)cc3)N(CC3CCCCC3)C2=S)cc1 (some centres undefined),nt,nt,nt,nt,27.4%,nt
CCCc1nc2oc3ccccc3c(=O)c2c(=O)n1-c1ccccc1,313.5%,81.4%,55.1*,-21.9%,12.4%,33.2*
CCOC(=O)c1c(NC(=O)CSc2nnc(C)s2)sc2c1CCC(C)C2 (centres undefined),16.5%,11.7µM*,-10.2,11.2µM*,-9.8%,-1.4
CCS(=O)(=O)CCSc1nc2ccccc2s1,nt,26.6%,2.2,9.5%,-1.8%,3.6
CC(=O)Nc1ccc(-n2c(C)nc(=O)c(-c3ccccc3)c2C)cc1,5.22µM*,-12.0%,-10.4,0.3%,-6.6%,-1.3
O=C(C(=O)N(C1CCCCC1)C1CCCCC1)c1ccccc1,nt,nt,nt,nt,-10.3%,nt
c1ccc2c(CCNC3=NCCC3)c[nH]c2c1,nt,?,17.4,2.0%,-1.8%,0.5
COc1ccc(-c2csc3nc(C)nc(N4CCN(c5ccc(C(C)=O)cc5)CC4)c23)cc1OC,?,?,65.2*,?,-5.1%,31.1*
Cc1cc(-c2ccc(S(=O)(=O)N(C)c3ccc(C)c(C)c3)s2)on1,-6.9%,-15.3%,1.6,11.2µM*,9.4%,1.1
Cc1ccc(SC[C@H](C)CN2CC[C@H](NC(=O)OCc3ccccc3)CCC2=O)cc1,?,-14.1%,-3.6,-13.9%,7.1%,1.6
COCc1c(C(=O)NCc2ccccc2CN2CCCC2)oc2ccccc12,9.28µM*,?,nt,-24.3%,0.0%,nt
O=C(NCCCN1CCCC1=O)c1cccc(S(=O)(=O)Nc2ccc(F)cc2)c1,13.1µM*,?,nt,0.9%,-2.4%[11.6 µM],nt
CCN(CC(=O)NCc1ccc(Cl)cc1)C(=O)CCOc1ccc(C)cc1,-3.8%,-22.6%,nt,?,-3.6%,nt
CCOC(=O)c1c(C)n(Cc2ccco2)c2ccc(OC)cc12,nt,0.0%,22.5,12.6µM*,5.4%,0.7
C=CCN(c1ccccc1)S(=O)(=O)c1cccc(C(=O)NCC(c2ccc(OC)cc2)N2CCCCC2)c1 (centres undefined),?,10.4µM*,nt,6.31µM*,-20.1%,nt
CC(=O)c1ccc(OCc2cc(C(=O)N(C)C(C)c3nccs3)no2)cc1 (centres undefined),38.2%,-3.8%,35.1*,-27.6%,1.8%,29.6*
O=C(NCCc1ccccc1)c1ccccc1NC(=O)C1CCCCC1C(=O)O (centres undefined),135.2%,55.4%,55.6*,nt,nt,28.5*
CCOC(=O)c1c(C)n(CCN2CCN(C)CC2)c2ccc(OC)cc12,3.7µM*,?,-16.6,?,-23.8%,-2.3
CC1(C(=O)NCc2ccccc2)CSCC(=O)N1C1CC1 (centres undefined),nt,nt,nt,nt,-0.4%,nt
SMILES,Pf growth 96h,Pf growth 48h,Shiga inhibitor,HCV inhibitor,AMA1-RON2 inh,CHX counter
c1ccc(-n2nnnc2NCCc2c[nH]c3ccccc23)cc1,?,?,-24.0,-21.1%,-1.1%,-0.8
CC1CCCCC1NC1CCN(C)CC1 (centres undefined),9.28µM*,-6.5%,-2.3,?,-2.2%,-3.3
CN1/C(=C\C=Nc2ccc3ccccc3c2)C(C)(C)c2ccccc21,49.0%,19.0%,53.1,nt,nt,46.8*
COc1ccc(-n2c(C)n[nH]c2=O)cc1,77.3%,12.5%,-10.2,14.9%,-2.8%,-2.1
CCCSc1nc2cc(C)c(C)cc2n1CC(O)CO (centres undefined),-25.9%,0.0%,78.1*,-4.3%,9.0%,21.4*
CN(CCOc1ccc(Cl)cc1)C(=O)c1ccc(S(=O)(=O)N2CCOCC2)cc1,?,?,27.5,?,23.9%,1.9
C=CCOc1ccc(C2C(C#N)=C(N)N(N(C)C)C3=C2C(=O)CCC3)cc1 (centres undefined),31.4%,?,-5.8,2.8%,-1.7%,-3.2
CC(CC(=O)Nc1ccc(Cl)c(S(=O)(=O)N2CCOCC2)c1)c1ccccc1 (centres undefined),?,11.7µM*,nt,2.51µM*,0.0%,nt
COc1ccc(OC)c(CNc2ccc([N+](=O)[O-])cc2C)c1,44.9%,?,-8.1,-20.6%,12.6µM*,6.1
COc1ccc(NC(=O)COC(=O)C(NC(=O)c2ccc(C)cc2)C(C)C)cn1 (centres undefined),nt,nt,nt,-16.6%,1.3%[11.6 µM],nt
CCCCN1C(=O)N(c2ccccc2Cl)C(C)(O)CC1(C)C (centres undefined),4.5%,16.4%[0.00184 µM],-8.2,0.9%,11.0%,-1.9
CC(=O)Nc1ccc(OS(=O)(=O)c2ccc(Cl)cc2)cc1,27.6%,?,39.6*,3.9%,0.9%,11.8
C#CC[N+]1(CC#Cc2cccc3ccccc23)CCOCC1,-4.9%,3.7µM*,-0.8,9.2%,12.3%,1.0
COc1ccc(Cl)cc1NC(=O)NNC(=O)C(=O)Nc1ccc(F)cc1,nt,nt,nt,nt,61.8%,nt
Cc1ccc(NC(=O)c2c(Cl)nc3ccccn23)cc1,354.9%,470.2%,113.8*,-2.6%,14.0%,36.6*
CN1CC(=O)Nc2ccccc2C1=O,-5.5%,32.3%,-12.0,6.1%,13.8%,-5.3
O=C(CC1CCCC1)Nc1ccc(Cl)c(S(=O)(=O)N2CCOCC2)c1,nt,nt,nt,11.2µM*,6.9%,nt
O=C1NC(=O)C(=C2CCOC2=O)N1,nt,nt,nt,nt,1.6%,nt
CC(C)c1[nH]nc2c1C(C(C)C)C(C#N)=C(N)O2 (centres undefined),7.38µM*,-12.1%,21.3,-1.1%,-20.4%,-3.8
O=C(NCCCN1CCCC1=O)c1cccc(S(=O)(=O)Nc2ccc(Br)cc2)c1,?,?,nt,0.9%,5.0%,nt
